{
  "source": "ChEMBL document CHEMBL3988442",
  "about": "“University of Dundee, Small-Polar-MMV Screening Library” (2021)",
  "note": "Hit rate of the full screen: of about 53,000 compounds, about 900 (1.7%) showed an effect of 50% or more. The sample as a whole holds a higher share of strong results than the screen did.",
  "data": [
    {"tested_on": "Mycobacterium tuberculosis", "assay": "Cornell - Phenotypic assay to identify agents that inhibit growth of Mycobacterium tuberculosis", "format": "functional", "set-up": "scale not given: direction of the effect not stated beside the values", "conditions": "10 mM as filed; unlikely as a test dose", "units": {"Percent Effect": "%"}, "values": [
      {"smiles": "c1ccc(-n2ncc(CN3CCCC(Cn4cncn4)C3)n2)cc1", "note": "(configuration not stated)", "Percent Effect": 2.145},
      {"smiles": "Cc1cc2nc(C(C)C)cc(N3CCN(c4ccc(O)cc4)CC3)n2n1", "Percent Effect": 103.7},
      {"smiles": "CNC(=O)c1cccc(CC2COCCN(Cc3ccc(C)o3)C2)n1", "note": "(configuration not stated)", "Percent Effect": 0.6767},
      {"smiles": "CNc1ccnc(NCC(=O)Nc2cc(C)ccc2OC)n1", "Percent Effect": -15.75},
      {"smiles": "O=C(Cc1ccn[nH]1)N1CCc2cc(Br)sc2C1", "Percent Effect": 17.86},
      {"smiles": "Cc1cc(N(C)CCC(O)c2ccccc2)n2nccc2n1", "note": "(configuration not stated)", "Percent Effect": -28.51},
      {"smiles": "C[C@@H]1CN(C(=O)c2cc(COc3ccc4c(c3)OCO4)[nH]n2)C[C@H](C)O1", "Percent Effect": 3.14},
      {"smiles": "CCNC(=O)CS(=O)(=O)NC1CCC(C)CC1", "note": "(configuration not stated)", "Percent Effect": -36.82},
      {"smiles": "COc1ccc(-c2nc(CN3CCCC(OC)C3)c(C)o2)c(F)c1", "note": "(configuration not stated)", "Percent Effect": 56.05},
      {"smiles": "CN(C)C(=O)C1CN(Cc2ccc(C#N)cc2F)c2ccccc2O1", "note": "(configuration not stated)", "Percent Effect": 104.6},
      {"smiles": "COCc1cc(N(C)Cc2c(C)nn(C)c2C)n2nccc2n1", "Percent Effect": -21.67},
      {"smiles": "Cc1ccc(CN2CCC3(CC2)NC(=O)CC3c2ccccc2)s1.O=C(O)C(F)(F)F", "note": "(configuration not stated)", "Percent Effect": 1.118},
      {"smiles": "CNc1nc2c(s1)C(c1ccc(Cl)cc1Cl)CC(=O)N2", "note": "(configuration not stated)", "Percent Effect": 15.33},
      {"smiles": "Cc1cc(C(=O)N(C)CCN(C)C(=O)OC(C)(C)C)oc1C", "Percent Effect": -8.303},
      {"smiles": "CS(=O)(=O)c1cccc(OCC(=O)N2CCCC2c2ccccc2Cl)c1", "note": "(configuration not stated)", "Percent Effect": -2.872},
      {"smiles": "COc1ccc(-n2cc(CNC(=O)c3ccc[nH]3)nn2)cc1", "Percent Effect": 1.2},
      {"smiles": "CC(C)[C@H](NC(=O)N1CCN(c2ccc(Cl)cc2)CC1)C(=O)NC1CC1", "Percent Effect": 4.583},
      {"smiles": "Cn1ncnc1NCc1ccc(Cl)cc1", "Percent Effect": -4.993},
      {"smiles": "CN1CC2(CCCN(Cc3cccc(Oc4ccccc4)c3)C2)OC1=O", "note": "(configuration not stated)", "Percent Effect": 2.197},
      {"smiles": "Cc1ccc(S(=O)(=O)c2ncccc2CN2CCCC2)cc1", "Percent Effect": -5.255},
      {"smiles": "CNC(=O)CNCC1(O)CCCN(Cc2ccc(F)c(F)c2)C1=O", "note": "(configuration not stated)", "Percent Effect": -12.88},
      {"smiles": "CN(C)CC(=O)N1CCCC1c1ccccn1", "note": "(configuration not stated)", "Percent Effect": -4.262},
      {"smiles": "NC(=O)CCNCc1c(Cl)cccc1N1CCCC1", "Percent Effect": -9.412},
      {"smiles": "Cc1csc(C(Cc2ccsc2)NC(=O)CN(C)Cc2cccnc2)n1.Cl", "note": "(configuration not stated)", "Percent Effect": 14.48},
      {"smiles": "O=C(c1cc(-c2ccco2)cs1)N1CCOCC1", "Percent Effect": 26.26},
      {"smiles": "O=C(CNc1ccc(OC2CCOC2)cc1)NCc1cccs1", "note": "(configuration not stated)", "Percent Effect": 8.02},
      {"smiles": "O=C(NCCO)Nc1cnc2cc(Cl)ccc2c1O", "Percent Effect": 103.7}
    ]}
  ]
}
